Laboratory results from PubChem BioAssay (NCI).
“And” between values parts separate entries of the source, which are not always exact repeats. Identical values can stand only once. About 79,000 compounds went through this panel and 15% of them were active in at least one assay; those are over-represented in the sample as a whole. The source made the active and inactive calls. Rule as the data show it: active = growth inhibition above about 70%; inactive = the rest.

Tests used:
[1] = NCI Yeast Anticancer Drug Screen. Data for the rad52 strain (AID 147);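 also: 0% = growth of vehicle-treated control cultures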; details: S. cerevisiae rad52 mutant growth inhibition, active compounds read high
Method in brief: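 Screen used a yeast mutant impaired in DNA repair. After compound exposure, growth was measured. Values reflect inhibition compared with vehicle-treated cells.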

[2] = NCI Yeast Anticancer Drug Screen. Data for the wt1 strain (AID 149);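 also: 0% = growth of vehicle-treated wt1 cultures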; details: S. cerevisiae wt1 strain (SPY 50644) growth inhibition, active compounds read high
Method in brief: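 Vehicle-normalised growth inhibition; strain wt1; compound exposure.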

[3] = NCI Yeast Anticancer Drug Screen. Data for the rad50EPP+ strain (AID 151);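 also: 0% = growth of vehicle-treated control cultures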; details: S. cerevisiae rad50 mutant strain, active compounds read high
Method in brief: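 Exposing the rad50EPP+ strain to each compound, growth was compared with vehicle-only cultures to give inhibition.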

[4] = NCI Yeast Anticancer Drug Screen. Data for the mgt1 strain (AID 153); details: S. cerevisiae mgt1 mutant growth inhibition, active compounds read high
Method in brief: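 Genetically defined yeast (mgt1) treated with compound; inhibition of growth expressed against vehicle-treated controls.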

[5] = NCI Yeast Anticancer Drug Screen. Data for the rad50 strain (AID 155);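 also: 0% = growth of vehicle-only cultures of the same strain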; details: S. cerevisiae rad50 strain growth inhibition, active compounds read high
Method in brief: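 A DNA repair-deficient yeast mutant serves as the test organism; compound-induced growth inhibition is calculated against vehicle-treated cells.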

[6] = NCI Yeast Anticancer Drug Screen. Data for the mec2-1 strain (AID 157); details: S. cerevisiae mec2-1 strain, active compounds read high
Method in brief: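 Readout is yeast growth inhibition, normalised to vehicle-treated controls, in the mec2-1 strain exposed to compound.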

[7] = NCI Yeast Anticancer Drug Screen. Data for the rad14 strain (AID 159);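 also: 0% = growth of vehicle-treated control cultures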; details: S. cerevisiae rad14 strain growth inhibition, active compounds read high
Method in brief: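 Vehicle-treated cultures served as the baseline for growth inhibition of a DNA repair-mutant yeast strain exposed to each compound.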

[8] = at 5.0 µM (retest, dose inferred, filed as 0.5)
[9] = at 50.0 µM (retest, dose inferred, filed as 5.0)

Measured: growth inhibition

CN(C)CCOC1(Cc2ccc(Cl)cc2Cl)CCC(C(C)(C)C)CC1 (stereo unspecified)
inactive: [1]; at 1.2 µM 1% and -3% | [1]; at 3.7 µM 1% and 0% | [2]; at 1.2 µM 0% and -4% | [2]; at 3.7 µM -4% and -6% | [3]; at 1.2 µM -9% and -10% | [3]; at 3.7 µM -50% and -53% | [4]; at 1.2 µM 0% and -3% | [4]; at 3.7 µM 14% and 19% | [5]; at 1.2 µM 1% and -4% | [5]; at 3.7 µM 3% | [5]; [8] 48% and 22% | [6]; at 1.2 µM -5% and -2% | [6]; at 3.7 µM -4% and 5% | [6]; [8] 49% and 21% | [7]; at 1.2 µM -3% and -1% | [7]; at 3.7 µM 11% and 18%
active: [1]; at 11.0 µM 99% and 98% | [1]; at 33.0 µM 99% | [1]; at 100.0 µM 99% and 97% | [2]; at 11.0 µM 98% and 86% | [2]; at 33.0 µM 99% | [2]; at 100.0 µM 100% and 99% | [3]; at 11.0 µM 91% and 94% | [3]; at 33.0 µM 98% and 92% | [3]; at 100.0 µM 99% | [4]; at 11.0 µM 99% | [4]; at 33.0 µM 100% and 99% | [4]; at 100.0 µM 100% and 99% | [5]; at 11.0 µM 99% | [5]; at 33.0 µM 99% | [5]; [9] 100% | [5]; at 50.0 µM 98.8% and 99.2% | [5]; at 100.0 µM 99% | [6]; at 11.0 µM 99% | [6]; at 33.0 µM 100% and 99% | [6]; [9] 100% | [6]; at 50.0 µM 99.5% | [6]; at 100.0 µM 100% and 99% | [7]; at 11.0 µM 99% | [7]; at 33.0 µM 99% | [7]; at 100.0 µM 100% and 99%
